DT40 TDP1 no CPT: qHTS for Inhibitors of human tyrosyl-DNA phosphodiesterase 1 (TDP1): qHTS in cells in absence of CPT; DT40 Tdp1-/- hTDP1 cells, no CPT, ATP luminescence, 48 h; Potency, µM (series often up to 46.2 µM), for inactives: at the top dose activity change, negative = growth inhibition, most hits filed as inhibitors; AID 686978, 2013; hit rate 15% among 420,000; note: potency is the fitted concentration of half-maximal effect; % is set by controls: 0 for no effect and ±100 for the full control effect; nearly all actives have a fitted effect of over 55% in size
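A cellular qHTS used chicken DT40 cells lacking endogenous Tdp1 but carrying stably transfected human TDP1. Compounds were applied without camptothecin, and cell growth kinetics were judged by ATP-dependent luminescence after ≥48 hr.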
DRD3 agonist: D3 dopamine receptor (human) agonism; hit rate 0.58% among 410,000; D3R DiscoveRx beta-arrestin cells, luminescence, 90 min; AID 652048; P35462; max activation, %; in the data active = max activation above about 30%; note: 0% is about no effect
Target sequence (P35462 whole entry, looked up): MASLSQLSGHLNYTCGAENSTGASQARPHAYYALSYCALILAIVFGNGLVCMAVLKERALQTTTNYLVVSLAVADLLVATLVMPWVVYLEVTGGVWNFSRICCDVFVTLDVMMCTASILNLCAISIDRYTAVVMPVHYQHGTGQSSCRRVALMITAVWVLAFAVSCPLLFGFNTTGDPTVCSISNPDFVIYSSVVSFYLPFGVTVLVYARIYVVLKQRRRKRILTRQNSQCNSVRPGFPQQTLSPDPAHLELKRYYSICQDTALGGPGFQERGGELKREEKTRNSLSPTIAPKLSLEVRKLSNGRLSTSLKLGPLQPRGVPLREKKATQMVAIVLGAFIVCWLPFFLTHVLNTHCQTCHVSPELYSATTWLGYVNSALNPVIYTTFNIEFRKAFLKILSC
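Cells at 1500/well, incubated overnight, then treated with pinned compounds (dopamine as control) for 90 min at 37 degrees C. DiscoveRx reagent added for 30 - 60 minutes at room temperature; luminescence read.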
DRD3 antagonist: antagonists of human D3 dopamine receptor. max response, negative = inhibition, %. hit rate 2.5% among 360,000. D3R cells, DiscoveRx beta-arrestin luminescence, antagonist mode; stronger effect = lower value. P35462; in the data active = max response below about -50%; inconclusive = no clear call, values can overlap the other calls; note: % is set by controls: 0 for no effect and ±100 for the full control effect
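Cells expressing the human receptor were seeded at 1500 cells/well, incubated overnight at 37 degrees C in 5% CO2, then exposed to library compounds with dopamine controls for 90 minutes at 37 degrees C before luminescent detection.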
IL-1B inflam inh: inhibitors of inflammasome signaling (IL-1 beta secretion). activity change, % at 57.5 µM. AID 743279. THP-1 LPS/ATP IL-1B secretion, AlphaLISA, 16 h; stronger effect = lower value. hit rate 4.7% among 360,000; in the data active = activity change below about -50%; inconclusive = mostly about -30% to -49%; note: % is set by controls: 0 for no effect and ±100 for the full control effect
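Secreted IL-1B measured by AlphaLISA bead assay after 16 h compound exposure of THP-1 cells; compounds (final up to 57.5 uM) added 1 h before LPS (250 ng/mL) and ATP (1.25 mM) stimulation; lower signal means less secretion.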
DT40 TDP1 CPT: DT40-hTDP1 cell growth loss with CPT; chicken DT40 Tdp1-/-;hTDP1 cells + 20 nM CPT, ATP luminescence, 48 h; Potency, µM (series often up to 46.2 µM), for inactives: at the top dose activity change, negative = growth inhibition, actives largely listed as inhibitors; hit rate 12% among 420,000; note: potency is the fitted concentration of half-maximal effect; % is set by controls: 0 for no effect and ±100 for the full control effect; nearly all actives have a fitted effect of over 55% in size
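Chicken DT40 Tdp1-/- cells stably complemented with human TDP1 were seeded at 400 cells/well in medium containing 20 nM camptothecin, exposed to pin-transferred compounds, and grown at 37 °C for at least 48 hr. Viability was read as ATP luminescence.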
ClpP mod: qHTS Assay for Activators of ClpP; ATP-dependent Clp protease proteolytic subunit (Bacillus subtilis (strain 168)), P80244; purified B. subtilis ClpP, FRET peptide cleavage, 20 min; Potency, µM (doses to about 57.5 µM), for inactives: at the highest dose activity change, negative = active; hit rate 1.9% among 340,000; AID 651965, 2013; active = well fitted falling curve with a large enough effect; inconclusive = small, poorly fitted or top-dose-only effect; inactive = no such curve, though single readings can be large or run the other way; note: potency is the fitted concentration of half-maximal effect; the source files actives as falling curves though it sought activators and does not explain the sign; nearly all actives have a fitted effect of over 65% in size
Target sequence (P80244 whole entry, looked up): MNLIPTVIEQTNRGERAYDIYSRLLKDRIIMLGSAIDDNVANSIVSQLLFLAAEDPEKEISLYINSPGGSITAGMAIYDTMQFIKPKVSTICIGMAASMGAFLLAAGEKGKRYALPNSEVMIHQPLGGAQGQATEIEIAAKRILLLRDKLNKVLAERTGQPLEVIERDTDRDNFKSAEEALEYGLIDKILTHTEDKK
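ClpP 10 microg/mL final, pH 8 Tris/KCl buffer with BSA, glycerol, Tween-20; compound pinned in; FRET-FV substrate; RT 20 min; Ex320/Em430; ΔFRET vs ADEP 5.8 microM, DMSO, no enzyme.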
Active calls of the source: *; ? = inconclusive; . = no result shown; [ ] = another dose, or the depositor's remark. In the library only some 21% were active in any assay of this set; here they are far more common. Unless noted, calls come from the whole dose curve; as a rule, active = well fitted inhibition curve with a large enough effect; inconclusive = small, poorly fitted or top-dose-only effect; inactive = flat fitted curve, though single readings scatter.

SMILES	DT40 TDP1 no CPT	DRD3 agonist	DRD3 antagonist	IL-1B inflam inh	DT40 TDP1 CPT	ClpP mod
CCOc1cc(C)c(-c2onc(C(F)(F)F)c2-c2csc(C)n2)c(O)c1	?	12	30	-55*	?	-2%
Cn1nnnc1SCCNCc1ccc(OCc2ccccc2Cl)cc1	?	23	.	.	?	-1%
Cc1cc(C(=O)COC(=O)c2ccc(O)cc2)c(C)n1CCc1ccc(F)cc1	-26%	16	4	13	0%	2%
Cc1cccc(/C=C2\CCC(C3CCCC3)C2=O)c1 (centres undefined)	-10%	-3	9	13	2%	2%
Cc1ccccc1C(=O)OC1CCCN(C)C1 (centres undefined)	15%	-12	8	-4	6%	-1%
CCc1ccccc1NC(=O)Cn1c(=O)n(Cc2ccc(OC)cc2)c(=O)c2oc3ccccc3c21	?	-6	.	.	9.2µM*	-1%
CC(=O)Nc1ccc(C(=O)N2CCCC(n3cc(C(=O)NCC(C)C)nn3)C2)cc1 (centres undefined)	-6%	.	.	.	0%	.
CCCNC(=O)C(Cc1ccc(C(F)(F)F)cc1)NC(=O)c1ccc(C#N)cc1 (centres undefined)	-5%	1	11	-2	-29%	0%
Cc1ccc(-n2ncc3c(N4CCN(c5ccccc5)CC4)ncnc32)cc1C	13µM*	15	.	.	?	-2%
O=C(CSc1ncnc2nc[nH]c12)Nc1nnc(SCc2ccc(Cl)c(Cl)c2)s1	18µM*	6	-8	19	-28%	.
CCOC(=O)CNC(=O)C1CCCN(c2ncccn2)C1 (centres undefined)	-7%	-9	22	-7	29µM*	?
COC1=C(Nc2ccc(O)cc2)C(=O)c2ccccc2C1=O	?	5	-29	-64*	4.1µM*	-1%
COc1ccc(NC(=O)c2ccc(NC(=O)CN3CCC(C(N)=O)CC3)cc2)cc1	-4%	0	20	-6	11%	-8%
Cc1cccc(COCC(CC(C)C)N2CCN(C(=O)c3ccc(C(C)(C)C)cc3)CCC2=O)c1 (centres undefined)	18µM*	1	13	-73*	?	0%
C=CC[C@@H](CC(=O)N[C@@H](CO)Cc1ccccc1)C(=O)N[C@H](COC(=O)[C@@H](CC=C)Cc1ccc(F)cc1)Cc1ccccc1	?	0	-12	14	?	2%
CCN(CC)C(=O)NC1CC2CCCC(C1)N2Cc1ccccc1 (centres undefined)	-5%	-11	-65*	11	-19%	-2%
Cc1cccc(C)c1-n1nnnc1C1(C)CCC(=O)N1Cc1ccco1 (centres undefined)	-14%	3	-20	14	4%	0%
CC(=O)/C(=N/Nc1ccccc1)N1CCOCC1	-5%	-23	16	-12	-17%	0%
CCC(C)NC(=O)Cn1c(=O)n(Cc2ccc(C(=O)NCc3ccc(C)cc3)cc2)c(=O)c2ccccc21 (centres undefined)	23µM*	5	.	.	10µM*	-7%
CC(=O)Nc1ccc(NC(=O)CNS(=O)(=O)c2ccc(C)cc2)cc1	2%	-7	-13	9	-12%	0%
CC(C)CCn1nnnc1CN1CCN(C(c2ccccc2)c2ccccc2)CC1	18µM*	1	1	3	?	0%
C=C1C(=C/C=C2\CCC[C@]3(C)[C@@H]([C@H](C)/C=C/[C@@H](O)C4CC4)CC[C@@H]23)C[C@@H](O)C[C@@H]1O	27µM*	14	.	.	24µM*	.
COc1cc(OC)c(NC(=O)N2CCc3c(sc4c3CCCC4)C2c2ccccc2)cc1Cl (centres undefined)	21µM*	-5	.	.	?	-2%
CCOC(=O)c1c(C)n(C)c2ccc(OCC(O)CN3CCCCCC3)cc12 (centres undefined)	?	-9	?	-28	?	0%
C#CCN(C[C@@H]1[C@@H](OC(=O)NCCCCCC)[C@@H](OC(=O)NCCCCCC)Cn2c(=O)n(CCCCCC)c(=O)n21)S(=O)(=O)c1ccc(C)cc1	?	5	21	3	?	-3%
SMILES	DT40 TDP1 no CPT	DRD3 agonist	DRD3 antagonist	IL-1B inflam inh	DT40 TDP1 CPT	ClpP mod
O=C(Cn1c(-c2cccs2)cc2cc(Cl)ccc21)N1CCN(c2ccccc2F)CC1	?	-3	.	.	?	13µM*
COc1ccc(NC(=S)NC(NC(=O)c2cccc(Cl)c2)C(Cl)(Cl)Cl)c([N+](=O)[O-])c1 (centres undefined)	?	-9	-13	-60*	?	2%
CCNc1nc(NCC)nc(N/N=C/c2ccc([N+](=O)[O-])o2)n1	16µM*	-5	-26	7	16µM*	1%
COc1ccc(N2CC(C)Cn3c2nc2c3c(=O)n(CCN3CCOCC3)c(=O)n2C)cc1 (centres undefined)	4%	7	6	-14	2%	-6%
C[C@@H](c1ccccc1)N1C[C@H]2CCCN2c2cc(Br)ccc2S1(=O)=O	?	18	30	0	18µM*	-1%
OCC1CCCN(c2nc3cc4c(cc3cc2CNCc2cccc(C(F)(F)F)c2)OCO4)C1 (centres undefined)	-17%	.	.	.	-4%[9.04 µM]	.
CCN(C(=O)c1cc2c(=O)n(CC)c3ccccc3c2s1)c1cccc(C(F)(F)F)c1	9.2µM*	0	.	.	9.2µM*	58%
Cn1nc(-c2ccc(Cl)cc2)c2cc(C(=O)NCCCN3CCOCC3)sc21	18µM*	-20	?	0	16µM*	4%
CCCC(C(=O)Nc1ccc(S(=O)(=O)N2CCCC2)cc1)c1ccccc1 (centres undefined)	?	4	-8	-23	21µM*	-1%
Cn1nc(-c2ccc(OCC(=O)NCC3CCCO3)cc2)c2ccccc2c1=O (centres undefined)	12µM*	0	0	42	18µM*	-11%
CCOC(=O)Cc1ccc(NC(=O)N2CCC(CN3CCC(C)CC3)CC2)cc1	-1%	-16	.	.	3%	-2%
O=C(c1cccc(Cl)c1)N1CCCc2ccccc21	?	1	-13	0	-7%	-1%
CCOC(=O)N1CCc2c(sc3c2c(=O)n(-c2ccc(CC)cc2)c(=O)n3Cc2cccc(OC)c2)C1	?	8	.	.	13µM*	-1%
C#CCOCCOCCOCCNc1nc(N2CCN(C(=O)CCCCCCCCCCNC(=O)Cn3cc(CCCCCN)nn3)CC2)nc(N2CCN(C(=O)CCCCCCCCCCNC(=O)Cn3cc(C[C@@H](C)O)nn3)CC2)n1	?	-7	5	-77*	?	-1%
CC1(C(=O)NS(=O)(=O)C2CC2)CCN(C(=O)c2ccc(F)cc2Cl)C1 (centres undefined)	21%	2	9	14	3%	1%
Cc1ccc(Cl)cc1N1CCN(C(=O)Cn2c(-c3cccs3)cc3cc(F)ccc32)CC1	-8%	8	.	.	-22%	8.9µM*
COc1ccc(C(=O)c2cc([N+](=O)[O-])ccc2N2CCCC2)cc1	5.2µM*	-3	7	12	3.3µM*	-3%

Compound activity deposited in PubChem BioAssay by National Center for Advancing Translational Sciences (NCATS).
